Reference: the supplement of paper PMC12645437, “Orthogonal IMiD-Degron Pairs Induce Selective Protein Degradation in Cells” (ACS Chemical Biology, 2025)
Whole data set: some 8,300 sequences, median “log2 fold change of degron read counts, EGFP-low vs EGFP+ sorted cells (limma voom), compound-induced degradation” near -1.1, cut for the highest 2% near 3.2. The sample holds the highest values, similar sequences and a random draw of the others, so the mix is not that of the screen.

T1: CRBN, Q96SW2
T1 chain: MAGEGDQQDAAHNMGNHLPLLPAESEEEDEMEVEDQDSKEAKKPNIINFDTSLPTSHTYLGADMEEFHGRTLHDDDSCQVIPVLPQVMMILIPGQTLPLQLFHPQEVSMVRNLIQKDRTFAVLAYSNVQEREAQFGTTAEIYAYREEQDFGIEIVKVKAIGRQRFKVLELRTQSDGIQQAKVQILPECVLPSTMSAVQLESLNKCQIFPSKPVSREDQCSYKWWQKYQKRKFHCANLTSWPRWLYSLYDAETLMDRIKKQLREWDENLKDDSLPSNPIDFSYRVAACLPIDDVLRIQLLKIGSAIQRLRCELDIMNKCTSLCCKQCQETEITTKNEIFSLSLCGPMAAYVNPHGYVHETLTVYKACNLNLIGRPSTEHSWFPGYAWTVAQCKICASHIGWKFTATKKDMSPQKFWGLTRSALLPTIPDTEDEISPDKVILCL


Target: T1, CRBN, Q96SW2
Test: log2 fold change of degron read counts, EGFP-low vs EGFP+ sorted cells (limma voom), compound-induced degradation; higher = more compound-induced degradation of the degron-EGFP fusion; degrons are variants of IKZF1/3 zinc finger 2; compound dose not given here
Conditions: Jurkat, 18 h
[1] = compound: compound 19 (5-tert-butyl-thalidomide)
[2] = compound: compound 22 (5-morpholino-thalidomide)
[3] = compound: compound 33 (diphenyl IMiD analogue)
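Further: pooled lentiviral library of zinc finger degron-EGFP fusions in mCherry-positive Jurkat cells, FACS-sorted after compound exposure, with degron abundance counted by next-generation sequencing.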

| Sequence | log2 fold change of degron read counts [1] | log2 fold change of degron read counts [2] | log2 fold change of degron read counts [3] | log2 fold change of degron read counts (compound: thalidomide) |
| --- | --- | --- | --- | --- |
| FHCNQCGRVFTQKGNLLRHIKL [46F_47H_49N_50Q_52G_53R_54V_55F_67L_, Q9UKT9] | -1.76 | -2.76 | -1.72 | -1.87 |
| FTCPQCGAAFTQKGNLLRHIKL [46F_47T_49P_50Q_52G_53A_54A_55F_67L_, Q9UKT9] | -0.476 | 0.413 | 1.73 | 0.798 |
| FRCEVCGAMFTQKGNLLRHIKL [46F_47R_49E_50V_52G_53A_54M_55F_67L_, Q9UKT9] | -0.953 | -0.985 | 0.652 | 0.605 |
| FCCDICGAKFTQKGNLLRHIKL [46F_47C_49D_50I_52G_53A_54K_55F_67L_, Q9UKT9] | 1.97 | 1.65 | -1.18 | 0.858 |
| FKCDICGAKFTQKGNLLRHIKL [46F_47K_49D_50I_52G_53A_54K_55F_67L_, Q9UKT9] | -2.45 | -3.31 | -3.09 | -2.29 |
| FQCDICGAKFTQKGNLLRHIKL [46F_47Q_49D_50I_52G_53A_54K_55F_67L_, Q9UKT9] | -0.69 | 2.25 | -0.885 | 3.28 |
| FTCDICGAKFTQKGNLLRHIKL [46F_47T_49D_50I_52G_53A_54K_55F_67L_, Q9UKT9] | -0.131 | 0.993 | -1.38 | 0.963 |
| FMCDICGAKFTQKGNLLRHIKL [46F_47M_49D_50I_52G_53A_54K_55F_67L_, Q9UKT9] | -0.74 | -1.21 | -0.567 | -0.432 |
| FNCDICGAKFTQKGNLLRHIKL [46F_47N_49D_50I_52G_53A_54K_55F_67L_, Q9UKT9] | 0.554 | -1.18 | -2.65 | -2.02 |
| FICDICGAKFTQKGNLLRHIKL [46F_47I_49D_50I_52G_53A_54K_55F_67L_, Q9UKT9] | -1.2 | 1.29 | -0.575 | 0.898 |
| FECDICGAKFTQKGNLLRHIKL [46F_47E_49D_50I_52G_53A_54K_55F_67L_, Q9UKT9] | -0.727 | -2.12 | -2.83 | 0.61 |
| FWCDICGAKFTQKGNLLRHIKL [46F_47W_49D_50I_52G_53A_54K_55F_67L_, Q9UKT9] | 3.22 | 3.7 | 0.265 | -0.173 |
| FYCDICGAKFTQKGNLLRHIKL [46F_47Y_49D_50I_52G_53A_54K_55F_67L_, Q9UKT9] | 3.2 | 3.32 | 0.608 | -0.632 |
| FFCDICGAKFTQKGNLLRHIKL [46F_47F_49D_50I_52G_53A_54K_55F_67L_, Q9UKT9] | 3.35 | 3.15 | 0.231 | -0.76 |
| FLCDICGAKFTQKGNLLRHIKL [46F_47L_49D_50I_52G_53A_54K_55F_67L_, Q9UKT9] | -0.855 | -1.86 | -1.23 | 0.0222 |
| FNCDVCGAHFTQKGNLLRHIKL [46F_47N_49D_50V_52G_53A_54H_55F_67L_, Q9UKT9] | -0.166 | -1.87 | -1.95 | -2.36 |

| Sequence | log2 fold change of degron read counts [1] | log2 fold change of degron read counts [2] | log2 fold change of degron read counts [3] | log2 fold change of degron read counts (compound: thalidomide) |
| --- | --- | --- | --- | --- |
| FLCPQCGAPFTQKGNLLRHIKL [46F_47L_49P_50Q_52G_53A_54P_55F_67L_, Q9UKT9] | -1.51 | -0.398 | 0.89 | 0.718 |
| LRCNQCGFVCTQKGNLLRHIKL [46L_47R_49N_50Q_52G_53F_54V_55C_67L_, Q9UKT9] | -1.27 | -2.74 | -1.29 | -1.39 |
| FGCEICGAFFTQKGNLLRHIKL [46F_47G_49E_50I_52G_53A_54F_55F_67L_, Q9UKT9] | 2.48 | 1.05 | 2.58 | 0.0705 |
| FECPVCGADFTQKGNLLRHIKL [46F_47E_49P_50V_52G_53A_54D_55F_67L_, Q9UKT9] | -1.59 | -1.56 | 2.05 | 2.24 |
| FACEVCGAQFTQKGNLLRHIKL [46F_47A_49E_50V_52G_53A_54Q_55F_67L_, Q9UKT9] | 3.49 | 2.06 | 0.981 | 0.73 |
| FYCEVCGAQFTQKGNLLRHIKL [46F_47Y_49E_50V_52G_53A_54Q_55F_67L_, Q9UKT9] | 3.53 | 3.57 | 2.99 | 1.94 |
| FVCEVCGAQFTQKGNLLRHIKL [46F_47V_49E_50V_52G_53A_54Q_55F_67L_, Q9UKT9] | 0.146 | 2.74 | 2.92 | 2.99 |
| FDCEVCGAQFTQKGNLLRHIKL [46F_47D_49E_50V_52G_53A_54Q_55F_67L_, Q9UKT9] | 1.45 | 0.572 | -0.0193 | 1.19 |
| FICEVCGAQFTQKGNLLRHIKL [46F_47I_49E_50V_52G_53A_54Q_55F_67L_, Q9UKT9] | -0.278 | 2.8 | 2.99 | 2.69 |
| FECEVCGAQFTQKGNLLRHIKL [46F_47E_49E_50V_52G_53A_54Q_55F_67L_, Q9UKT9] | -0.548 | -1.16 | 1.28 | 2.29 |
| FWCEVCGAQFTQKGNLLRHIKL [46F_47W_49E_50V_52G_53A_54Q_55F_67L_, Q9UKT9] | 3.44 | 3.79 | 2.82 | 2.03 |
| FQCEVCGAQFTQKGNLLRHIKL [46F_47Q_49E_50V_52G_53A_54Q_55F_67L_, Q9UKT9] | 0.659 | 2.56 | 2.21 | 3.77 |
| FSCEVCGAQFTQKGNLLRHIKL [46F_47S_49E_50V_52G_53A_54Q_55F_67L_, Q9UKT9] | 2.77 | 2.35 | 1.32 | 1.33 |
| FHCEVCGAQFTQKGNLLRHIKL [46F_47H_49E_50V_52G_53A_54Q_55F_67L_, Q9UKT9] | 1.71 | 2.6 | 1.97 | 0.794 |
| FRCEVCGAQFTQKGNLLRHIKL [46F_47R_49E_50V_52G_53A_54Q_55F_67L_, Q9UKT9] | 0.18 | 0.339 | 1.48 | 1.56 |
| FNCEVCGAQFTQKGNLLRHIKL [46F_47N_49E_50V_52G_53A_54Q_55F_67L_, Q9UKT9] | 2.48 | 1.07 | 0.414 | 0.334 |
